Test results reported in PubChem BioAssay AID602314 (ICCB-Longwood Screening Facility, Harvard Medical School, 2012).
Screen size: about 84,000 compounds; about 110 (0.13%) were called active. Cut-off read from the data, not from the text of the source: active = inhibition above about 30% (passing the limit was not always enough); inactive = the rest. The list comes from a sample in which actives are over-represented; it also holds similar structures and randomly drawn compounds.

Each molecule was assayed on MgrA (MarR family transcriptional regulator), Staphylococcus aureus Newman (assay: modulators of MgrA DNA binding – biochemical, S. aureus Newman, fluorescence polarization, primary screen (AID 602314;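 note: 0% = protein plus DNA without compound and 100% = DNA alone without protein; higher means less MgrA bound to DNA so lower polarization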)). Conditions: hits give high values, concentration not given here.

inhibition, active:
O=C(O)C1=Cc2sc3c(c2CS1)CCCC3 72.7%

inhibition, inactive:
CCSc1nnc2c(n1)OC(c1cccc(OC)c1)Nc1ccccc1-2 (centres undefined) -1.3%
COC(=O)c1ccc(C2NN=C(c3ccccc3)S2)cc1 (centres undefined) 2.7%
CC(C)=CC(=O)Nc1nc2ccc(C)cc2s1 5.35%
NC(=S)C1(c2ccc(Cl)cc2Cl)CC1 -0.5%
Cn1nnc(NC(=O)COc2ccccc2)n1 -1.4%
COc1ccc2[nH]c(=O)c(CN(Cc3ccc(C)cc3)C(C)=O)cc2c1 3.85%
O=C1CSC(=S)N1c1ccc(Oc2ccc(Cl)cc2)cc1 -2.4%
O=C(O)C1C2CCC(C2)C1C(=O)NCCCN1CCCC1=O (centres undefined) 1.45%
COc1ccc(C)c2c1CCCC2=O -1.4%
COc1cccc(O)c1C(=O)NCC(=O)O -1.1%
CSc1nsc(SCC(=O)OC2CC(C)CCC2C(C)C)n1 (centres undefined) 0.7%
O=C(Nc1cccc2ccccc12)NC1CC1 1.3%
CN(Cc1ccccc1)C(=O)c1cccc(-c2nnc(-c3ccccc3)o2)c1 1.3%
CCc1cccc(CC)c1N1C(=O)CC(Sc2ccccc2N)C1=O (centres undefined) 1.1%
C=CCC1NC(C)(C)Cc2ccccc21 (centres undefined) -0.25%
CC1CCCCN1C(=O)c1ccccc1F (centres undefined) -1.4%
C=CCNC(=O)c1ccc(OCC=C)cc1 0.4%
CCOC(=O)c1sc(NC(=O)c2sc3ccccc3c2Cl)nc1-c1ccccc1 -3.1%
COc1ccccc1NC(=O)C1CC(=O)N(CCc2ccccc2)C(=Nc2ccccc2)S1 (centres undefined) 0.9%
Cc1c(CN2CCCCC2)c(O)n(CCO)c(=O)c1C#N -3.25%
COc1cccc(CC(=O)Nc2ccc(-c3csc(C)n3)cc2)c1 -0.65%
CC(=O)Nc1ccc(-c2nc(-c3ccccc3)c3cc(C)ccc3n2)cc1 0.5%
COc1ccc(N=Cc2nc(-c3ccccc3Br)oc2O)c([N+](=O)[O-])c1 4.2%
O=C(O)COc1ccc(NC(=O)c2ccccc2F)cc1 -2.2%
CCOC(=O)C1CCCN(c2c3c(nc4cc(-c5ccc(C)cc5)nn24)CCC3)C1 (centres undefined) -2.15%
CCN(C(=O)c1cccs1)c1cccc2ccccc12 -1.8%
COc1cccc2c1NC(c1cccc(Cl)c1Cl)C1CC=CC21 (centres undefined) -1.1%
CSc1ncc(Br)c(C(=O)O)n1 -4.9%
CCN1CCCc2cc(CN(CCN3CCOCC3)C(=S)Nc3c(C)cc(C)cc3C)ccc21 4.95%
CCCN(c1ccc(C)cc1)c1nc(=O)c2cccnc2s1 0.75%
O=C(NN=c1c(=O)c2ccccc2c1=O)c1ccncc1 1.9%
O=C1C(Nc2ccc(O)cc2)=C(n2nnc3ccccc32)C(=O)c2ccccc21 -0.3%
O=S(=O)(c1ccc(Cl)cc1)N1CCCN(Cc2ccc(Cl)cc2Cl)CC1 1%
CC1CN(S(=O)(=O)c2ccc3c4c(cccc24)C(=O)N3)CC(C)O1 (centres undefined) 0.25%
Cc1cccc(NC(=O)c2cn(-c3ccccc3)nc2-c2cccnc2)c1 -3%
Nc1cc(C(=O)OCC(=O)NC2CCCCCC2)ccc1Cl -0.65%
CSc1ncnc2sc(-c3ccccc3)cc12 0.75%
CCOC(=O)N1CCN(Cc2nc3c(c(=O)n(C)c(=O)n3C)n2CC)CC1 6.15%
N=C1/C(=C/c2ccc(SCc3ccccc3)o2)C(=O)N=C2SC=CN12 1.55%
O=C(Nc1ccccc1C(=O)N1CCCC1)Oc1ccccc1 -0.95%
Cc1ccccc1CNCc1cccs1 -3.4%
O=C(CCSc1ccc(Cl)cc1)Nc1ccc(F)c(F)c1F 0.15%
N#C/C(=C\C=C\c1ccccc1)c1nc2ccccc2[nH]1 9.2%
Oc1[nH]c2ccccc2c1C=NCCC1=CCCCC1 5.65%
CSc1noc(-c2ccc(C(C)(C)C)cc2)c1C#N 4.25%
O=c1[nH]c2ccccc2c(=O)n1NS(=O)(=O)c1ccc2ccccc2c1 1.35%
O=[N+]([O-])c1cc(C(F)(F)F)cc([N+](=O)[O-])c1Oc1ccc(Cl)cc1Cl 3.2%
Cc1ccc(-c2noc(CN(C)C(=O)Nc3ccc(Cl)cc3)n2)cc1 0.05%
CCOc1ccc(NC(=O)c2cc(-c3ccc(OC)c(OC)c3)nc3ccccc23)c([N+](=O)[O-])c1 -1.4%
O=c1[nH]nc(-c2ccccc2)[nH]1 -1.6%
O=C(COc1ccc(C2Nc3cccc4cccc(c34)N2)cc1)Nc1ccccc1 1.95%
O=C(c1ccc(F)cc1)c1c[nH]c(C(=O)NCc2ccc(F)cc2)c1 -2.05%
CCOC(=O)CC1=C(C(=O)OCC)C(c2c(F)cccc2Cl)C(C#N)=C(N)O1 (centres undefined) 0.2%
CC1CCCN(c2ncccc2C(=O)NCC2CCCO2)C1 (centres undefined) 1.1%
CC12CC[C@H](CC1=O)C2(C)C 0.7%
CSc1ncc(C(N)=O)c(N)n1 -4%
O=C(c1cc(-c2ccccc2)c(C(F)(F)F)s1)N1CCCC1 -2.9%
O=C(NC1CC1)C1C2C=CC3(O2)C1C(=O)N(C1CC1)C3C(=O)NC1CCCCC1 (centres undefined) 0.25%
CC(C)c1ccc(NC(=O)CN2N=C(c3ccc(Cl)cc3)CCC2=O)cc1 0.65%
CCCc1c(C)nc2c(C)cccc2c1SCCC(=O)O 0%
Cn1cnnc1SCc1ccc(Cl)cc1 -1.45%
COc1cccc(C(=O)Nc2ccccc2Cl)c1 -5.8%
COc1cccc(CNn2cn[nH]c2=S)c1OCc1ccccc1 0.8%
FC(F)(F)c1cccc(CSc2ncn[nH]2)c1 -0.7%
COc1ccccc1N1C(=O)NC(=O)/C(=C/c2cn(C(C)=O)c3ccccc23)C1=O 10.3%
CC(=O)N1N=C(c2c(-c3ccccc3)c3cc(Cl)ccc3[nH]c2=O)CC1c1cccc(Br)c1 (centres undefined) -1.4%
COc1ccc(C(=O)COC2=C(C#N)C3(CCCC3)C(C#N)C(=S)N2)cc1OC (centres undefined) -1.5%
O=[N+]([O-])c1ccc(Oc2cccc(Cl)c2)nc1 -0.6%
Cn1c(SCC(=O)NCc2ccc(Cl)cc2)nnc1-c1ccc(Cl)cc1 -0.25%
CN1C(=O)C2N=NN(c3ccccc3)C2C1=O (centres undefined) 1.8%
CC(=O)Oc1ccc(OC(C)=O)c2c1C1C=CC2CC1 -2.5%
CCN(CC)S(=O)(=O)c1cc2c3c(c1)c(C)cc(=O)n3CCC2 0.85%
COc1ccc(NC(=O)Nc2ccc(N3CCOCC3)cc2)cc1 -0.2%
O=C1NC(=S)N(c2ccc(Br)cc2)C(=O)/C1=C/c1ccsc1 24.2%
O=C(NC1CCCCNC1=O)c1ccc(N2CCOCC2)nc1 (centres undefined) -0.3%
O=S(=O)(c1ccc(Br)s1)N1CCCC1 2.65%
CCOC(=O)C1=C(C)N(C)C(C)=C(C(=O)OCC)C1c1ccccc1F -0.1%
CCN(CC)CCCN1C(=O)C2C3C=CC(C2C1=O)C1C2C(=O)N(CCCN(CC)CC)C(=O)C2C31 (centres undefined) 0.8%
CCN(CC)C(=O)CSc1nc2ccccc2cc1C 0.6%
CCC(=O)Nc1cc(NC(=O)c2ccco2)ccc1C -1.65%
CC1(C)CC(CC#N)(c2ccccc2)CCO1 (centres undefined) -1.15%
CC(=O)Oc1ccc(C2NC(C(=O)O)CS2)cc1 (centres undefined) -3.3%
Cc1ccc(-c2nn(CCC(=O)Nc3cccc(C(F)(F)F)c3)c(=O)c3ccccc23)cc1 0.65%
O=C1CCCN1c1ccc(OC(F)(F)F)cc1 -1.5%
CN(C(=O)c1cc2nc(-c3ccco3)cc(C(F)(F)F)n2n1)c1ccc(OC(F)(F)F)cc1 -0.95%
O=C(c1ccco1)N1CCN(c2cnn(-c3ccccc3)c(=O)c2Cl)CC1 -0.95%
CCNc1sc(C(=O)OC)c(N)c1C#N 0.25%
Cc1ccc2cc(C#N)c(SCC(=O)Nc3ccccc3)nc2c1 -0.85%
Cc1ccccc1Cn1nnc(-c2ccncc2)n1 -3.5%
CC1(C)CC(=O)C2=C(C1)OC1=C(C(=O)CC(C)(C)C1)C2c1cn(Cc2ccc(Cl)cc2Cl)nc1-c1ccccc1 -0.5%
CSC(=Nc1ccccc1F)Nc1ccccc1F -2.5%
COc1cc(C)nc(NN)n1 2.8%
Cn1c(SCC(=O)Nc2ccc(C(F)(F)F)cc2)nnc1-c1ccc2nonc2c1 -0.1%
COc1ccccc1N1C(=O)C(=Cc2ccco2)C(=O)N(c2ccccc2OC)C1=O 2.2%
CC1(C)COC(c2cccc(C#N)c2)OC1 -1.45%
C=CCNC(=O)c1cc(Br)cs1 0.6%
Cc1nc(SCSc2nc3ccccc3s2)nc2c1CCCC2 0.6%
OCC(O)CN(c1ccccc1)c1ccccc1 (centres undefined) -1.8%
